The text below walks through data of PubChem BioAssay (EPA / NIEHS).

The target of experiment [1] is Estrogen receptor beta (Homo sapiens) (UniProt Q92731). As to the kind of experiment: OT_ER_ERbERb_1440: Odyssey Thera (OT) 24-hour HEK293T Protein-Complementation Assay for Estrogen Receptor-beta/-beta Homodimer (AID 2283380).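 Note: scored as signal increase over DMSO baseline for both agonists and antagonists.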 The procedure, abridged: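 HEK293T cells stably expressing ER beta LBD (aa 310-547) homodimer fragment-complementation reporter, dosed 24 h. Cells formaldehyde-fixed, Draq5-stained; gain in nuclear (agonist) or nuclear plus cytoplasmic (antagonist) fluorescence versus DMSO read by laser scanning cytometry.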
Chain of Estrogen receptor beta (Homo sapiens) (Q92731 whole entry, looked up, the tested form may be a part): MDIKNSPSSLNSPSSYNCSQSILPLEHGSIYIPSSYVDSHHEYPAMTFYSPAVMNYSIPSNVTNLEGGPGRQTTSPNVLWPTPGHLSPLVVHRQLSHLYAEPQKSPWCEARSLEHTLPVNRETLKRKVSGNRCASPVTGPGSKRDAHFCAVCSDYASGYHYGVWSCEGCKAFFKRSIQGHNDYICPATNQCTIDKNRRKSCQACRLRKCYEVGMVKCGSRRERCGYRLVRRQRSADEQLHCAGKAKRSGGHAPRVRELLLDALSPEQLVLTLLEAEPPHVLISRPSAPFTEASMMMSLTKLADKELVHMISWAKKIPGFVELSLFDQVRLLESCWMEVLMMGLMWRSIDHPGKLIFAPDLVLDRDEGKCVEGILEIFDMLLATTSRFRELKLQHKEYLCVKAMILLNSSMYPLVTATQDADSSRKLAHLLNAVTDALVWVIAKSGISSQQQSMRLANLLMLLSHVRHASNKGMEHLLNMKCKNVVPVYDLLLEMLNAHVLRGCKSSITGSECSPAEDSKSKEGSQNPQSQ

For experiment [2], the target named is Estrogen receptor (Homo sapiens) (UniProt P03372). As to the kind of experiment: OT_ERa_GFPERaERE_0480: Odyssey Thera (OT) 8-hour HeLa Transcription Induction Assay for Estrogen Receptor (AID 2283381; active = hit-call score of the fitted dose curve at least 0.9, where 1 is the maximum; inactive = score below 0.9). The procedure, abridged:
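Human cervical HeLa cells were treated for 8 hours, after which ERE-driven GFP induction was measured by fluorescence microscopy; increases over DMSO baseline defined activity.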

For experiment [3] the target is unchanged. As to the kind of experiment: OT_ERa_GFPERaERE_0120: Odyssey Thera (OT) 2-hour HeLa Transcription Induction Assay for Estrogen Receptor (AID 2283382). The procedure, abridged:
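Cells (human cervical HeLa) receive compound, incubate 2 hours, then are imaged for fluorescent reporter induction. Images are quantified by high content analysis, and activity is fitted as gain of signal against DMSO.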

Experiment [4] has as its target Retinoic acid receptor RXR-alpha (Homo sapiens) (UniProt P19793). As to the kind of experiment: OT_NURR1_NURR1RXRa_0480: Odyssey Thera (OT) 8-hour HEK293T Protein Complementation Assay for Nurr1/retinoid X receptor (RXR) (AID 2283385). The procedure, abridged: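 Interaction of bait and prey reconstitutes a functional reporter, whose fluorescence was measured in HEK293T cells dosed with compound for 8 hours. Signal gain relative to DMSO defined the single endpoint.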

Experiment [5] concerns the target Peroxisome proliferator-activated receptor gamma (Homo sapiens) (UniProt P37231). The experiment is described as follows: OT_PPARg_PPARgSRC1_0480: Odyssey Thera (OT) 8-hour Protein-Complementation Assay for Peroxisome Proliferator-activated Receptor Gamma / SRC-1 Co-activator (AID 2283387).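 Note: nuclear to cytoplasmic split Venus YFP fluorescence ratio reporting PPARg SRC-1 interaction.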 A digest of the protocol:
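Read-out: 488 nm N/C fluorescence ratio from complemented Venus YFP fragments, ≥350 cells per image, gain-of-signal fitted against DMSO baseline. Fusions of PPARg/SRC-1 with IFP1/IFP2 expressed transiently in HEK293T; compounds applied 8 h.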

Experiment [6] has the same target. The experiment is described as follows: OT_PPARg_PPARgSRC1_1440: Odyssey Thera (OT) 24-hour Protein-Complementation Assay for Peroxisome Proliferator-activated Receptor Gamma/ SRC-1 Co-activator (AID 2283388).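 Note: nuclear to cytoplasmic ratio of reconstituted Venus YFP fluorescence in fixed imaged cells.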 The procedure, abridged:
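Protein-fragment complementation between PPARg and coactivator SRC-1 was measured by fluorescence imaging in transiently transfected HEK293T cells after 24 h treatment. Signal was quantified as N/C ratio in the 488 nm channel, with DMSO as negative control.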

Experiment [7] is described as follows: CEETOX_H295R_11DCORT: CeeTox H295R High-throughput Steroidogenesis Assay for 11-Deoxycortisol (11DCORT) (AID 2283432; active = hit-call score of the fitted dose curve at least 0.9, where 1 is the maximum; inactive = score below 0.9). The settings on record: actives raise or lower the signal. A digest of the protocol: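 H295R cells; 10 uM forskolin prestim 48 h; compound in 0.1% DMSO 48 h; media extracted with MTBE; 11-deoxycortisol by LC-MS/MS, 7-point standard curve; gain/loss vs DMSO baseline; viability by MTT in same wells.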

Experiment [8] is described as follows: CEETOX_H295R_OHPROG: CeeTox H295R High-throughput Steroidogenesis Assay for OH-Progesterone (OHPROG) (AID 2283435; active = hit-call score of the fitted dose curve at least 0.9, where 1 is the maximum; inactive = score below 0.9). The settings on record: actives raise or lower the signal. A digest of the protocol: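 Steps: seed H295R cells and adhere overnight; stimulate with 10 uM forskolin for 48 h; replace with chemical-containing medium (0.1% DMSO) for 48 h; extract medium with MTBE; quantify 17alpha-hydroxyprogesterone by reverse-phase C18 HPLC-MS/MS against a 7-point curve.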

A short description of experiment [9]: CEETOX_H295R_ANDR: CeeTox H295R High-throughput Steroidogenesis Assay for Androstenedione (ANDR) (AID 2283436; active = hit-call score of the fitted dose curve at least 0.9, where 1 is the maximum; inactive = score below 0.9;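 note: human H295R adrenal cells exposed for 48 h with androstenedione measured in medium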). Particulars: actives raise or lower the signal. The procedure, abridged:
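48 h chemical exposure, H295R cells, DMEM/F12 + ITS+ and Nu-Serum. Medium androstenedione: MTBE extraction, C18 reverse-phase HPLC, ESI+ MS/MS. Fit bidirectional vs DMSO; MTT viability in same wells.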

Experiment [10] is described as follows: CEETOX_H295R_CORTIC: CeeTox H295R High-throughput Steroidogenesis Assay for Corticosterone (CORTIC) (AID 2283437; active = hit-call score of the fitted dose curve at least 0.9, where 1 is the maximum; inactive = score below 0.9;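 note: corticosterone secreted into medium quantified by mass spectrometry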). Particulars: actives raise or lower the signal. The procedure, abridged:
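48 h forskolin (10 uM) prestim, then 48 h chemical exposure, final DMSO 0.1%. Readout: corticosterone in medium by LC-MS/MS after MTBE extraction. Gain/loss fit vs DMSO; MTT viability in same wells.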

Experiment [11] deals with Bile acid receptor (Homo sapiens) (UniProt Q96RI1). The experiment is described as follows: OT_FXR_FXRSRC1_1440: Odyssey Thera (OT) 24-hour HEK293T Protein-Complementation Assay for Farnesoid X receptor/SRC-1 Co-activator (AID 2283384). The procedure, abridged:
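Measures ligand-driven FXR–SRC-1 co-activator recruitment in HEK293T via fragment complementation, fluorescence intensity at 24 h. DMSO served as negative control and baseline for gain-of-signal fitting.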

Experiment [12] concerns the target Retinoic acid receptor RXR-alpha (Homo sapiens) (UniProt P19793). As to the kind of experiment: OT_NURR1_NURR1RXRa_1440: Odyssey Thera (OT) 24-hour HEK293T Protein Complementation Assay for Nurr1/retinoid X receptor (RXR) (AID 2283386). The procedure, abridged: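 Steps: fragment-tagged Nurr1 and RXRα expressed in HEK293T; compounds added; after 24 h, complemented reporter quantified by fluorescence intensity; signal increase over DMSO fitted as the single endpoint.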

Results filed as inconclusive are left out. Calls of active or inactive are those of the source. Rule for the calls, unless noted: active = hit-call score of the fitted dose curve at least 0.9, where 1 is the maximum; inconclusive = response in the unintended direction; inactive = score below 0.9.

Chain of Bile acid receptor (Homo sapiens) (Q96RI1 whole entry, looked up, the tested form may be a part): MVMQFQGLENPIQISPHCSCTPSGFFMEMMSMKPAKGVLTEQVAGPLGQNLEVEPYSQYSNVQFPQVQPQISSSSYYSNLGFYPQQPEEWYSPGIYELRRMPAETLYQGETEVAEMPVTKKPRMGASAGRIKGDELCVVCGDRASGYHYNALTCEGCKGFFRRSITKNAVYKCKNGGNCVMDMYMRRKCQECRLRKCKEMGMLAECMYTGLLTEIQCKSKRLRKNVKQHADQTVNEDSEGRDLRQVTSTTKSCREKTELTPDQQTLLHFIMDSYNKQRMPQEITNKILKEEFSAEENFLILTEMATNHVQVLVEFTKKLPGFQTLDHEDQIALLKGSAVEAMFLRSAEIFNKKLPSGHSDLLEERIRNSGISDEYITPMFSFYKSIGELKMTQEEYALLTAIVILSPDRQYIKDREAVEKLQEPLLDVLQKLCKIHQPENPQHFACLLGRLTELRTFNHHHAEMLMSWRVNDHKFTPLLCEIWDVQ
Chain of Peroxisome proliferator-activated receptor gamma (Homo sapiens) (P37231 whole entry, looked up, the tested form may be a part): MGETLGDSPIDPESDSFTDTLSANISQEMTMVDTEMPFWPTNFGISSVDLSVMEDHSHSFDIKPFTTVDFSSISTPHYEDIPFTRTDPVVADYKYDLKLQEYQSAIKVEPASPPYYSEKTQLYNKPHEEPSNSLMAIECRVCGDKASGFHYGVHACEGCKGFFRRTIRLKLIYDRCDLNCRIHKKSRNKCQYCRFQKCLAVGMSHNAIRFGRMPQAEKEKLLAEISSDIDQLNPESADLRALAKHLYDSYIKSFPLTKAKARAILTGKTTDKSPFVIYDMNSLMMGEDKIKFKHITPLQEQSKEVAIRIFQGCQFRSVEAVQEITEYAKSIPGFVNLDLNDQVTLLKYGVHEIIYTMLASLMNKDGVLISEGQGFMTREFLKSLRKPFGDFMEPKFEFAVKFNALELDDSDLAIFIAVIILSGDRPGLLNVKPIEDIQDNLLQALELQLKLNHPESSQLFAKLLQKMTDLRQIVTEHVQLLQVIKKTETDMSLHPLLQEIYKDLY
Chain of Retinoic acid receptor RXR-alpha (Homo sapiens) (P19793 whole entry, looked up, the tested form may be a part): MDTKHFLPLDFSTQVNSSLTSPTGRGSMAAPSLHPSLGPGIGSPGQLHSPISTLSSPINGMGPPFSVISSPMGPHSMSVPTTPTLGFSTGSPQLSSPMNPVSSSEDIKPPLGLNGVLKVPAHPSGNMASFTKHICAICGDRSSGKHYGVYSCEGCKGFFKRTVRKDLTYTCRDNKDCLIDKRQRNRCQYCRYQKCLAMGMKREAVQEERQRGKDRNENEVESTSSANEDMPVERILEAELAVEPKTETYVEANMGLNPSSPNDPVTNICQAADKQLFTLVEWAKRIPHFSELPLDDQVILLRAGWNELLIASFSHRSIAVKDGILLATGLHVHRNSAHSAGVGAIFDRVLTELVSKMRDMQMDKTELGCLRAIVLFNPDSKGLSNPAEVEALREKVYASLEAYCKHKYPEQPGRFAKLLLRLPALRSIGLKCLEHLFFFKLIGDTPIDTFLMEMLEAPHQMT
Chain of Estrogen receptor (Homo sapiens) (P03372 whole entry, looked up): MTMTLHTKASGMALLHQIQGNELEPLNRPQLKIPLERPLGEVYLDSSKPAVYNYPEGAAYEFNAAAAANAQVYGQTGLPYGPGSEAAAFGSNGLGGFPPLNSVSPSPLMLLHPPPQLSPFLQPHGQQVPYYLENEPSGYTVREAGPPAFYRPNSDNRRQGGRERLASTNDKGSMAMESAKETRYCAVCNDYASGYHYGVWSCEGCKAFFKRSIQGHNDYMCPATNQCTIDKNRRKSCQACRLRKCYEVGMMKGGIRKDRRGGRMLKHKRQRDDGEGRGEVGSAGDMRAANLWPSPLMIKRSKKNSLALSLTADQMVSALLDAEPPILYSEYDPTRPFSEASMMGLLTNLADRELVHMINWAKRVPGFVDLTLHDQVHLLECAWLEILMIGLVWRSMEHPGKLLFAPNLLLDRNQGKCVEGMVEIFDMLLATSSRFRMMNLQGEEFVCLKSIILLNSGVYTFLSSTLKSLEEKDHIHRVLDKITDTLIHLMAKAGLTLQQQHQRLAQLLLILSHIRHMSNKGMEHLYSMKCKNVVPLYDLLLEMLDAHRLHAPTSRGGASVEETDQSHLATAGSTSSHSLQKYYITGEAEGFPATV

With `O=[N+]([O-])c1c(Cl)c(Cl)c(Cl)c(Cl)c1Cl`, the molecule was classed as inactive in [1], in [2], in [3], in [4], in [5] and in [6]. Also, the molecule was called inactive in experiment [7], in experiment [8], in experiment [9] and in [10].
The AC50 is the concentration giving half of the maximal activity seen. Take `CCC(C)(NC(=O)c1cc(Cl)c(C)c(Cl)c1)C(=O)CCl` (centres undefined): the result in experiment [1], in experiment [4], in [5] and in experiment [6] was inactive. Moreover, the AC50 is 13.6 µM (active) in [2] and 45 µM (active) in experiment [3].
Consider `CNC(=O)/C=C(\C)OP(=O)(OC)OC`, for which the result in [1], in experiment [2], in experiment [3], in experiment [11], in experiment [4] and in experiment [12] was inactive. Moreover, the molecule was called inactive in experiment [5], in [6], in [7], in experiment [8] and in [10].
Regarding `CNC(=O)CSP(=S)(OC)OC`, the outcome in experiment [1], in experiment [2], in experiment [3], in [4], in experiment [12] and in experiment [5] was inactive. Also, the molecule was called inactive in [6] and in [8].
With `CNC(=O)Oc1ccccc1OC(C)C`, the outcome in [1], in [2], in [3], in [4], in experiment [12] and in experiment [5] was inactive. The molecule was classed as inactive in experiment [6], in [7], in [8] and in [10].
Turning to `O=C(O)C(F)(F)C(F)(F)C(F)(F)C(F)(F)C(F)(F)C(F)(F)C(F)(F)F`, the molecule was classed as inactive in experiment [1], in experiment [4] and in [12].
`CC(C)(C)C(O)/C(=C\c1ccc(Cl)cc1Cl)n1cncn1` (centres undefined): the call in [1], in experiment [5], in experiment [6], in experiment [7], in experiment [8] and in experiment [10] was inactive. Further, the values for the AC50 in experiment [2] and in experiment [3] were 86.7 µM (active) and 93.6 µM (active), respectively.
With `O=C(NC(=O)c1c(F)cccc1F)Nc1ccc(OC(F)(F)C(F)OC(F)(F)F)c(Cl)c1` (centres undefined), the molecule was called inactive in experiment [1], in [2], in experiment [3], in experiment [4], in experiment [12] and in experiment [5]. Further, the result in experiment [6], in experiment [7], in experiment [8] and in experiment [10] was inactive.
On to `Clc1ccccc1-c1nnc(-c2ccccc2Cl)nn1`, for which the call in [1], in experiment [2], in [3], in experiment [4], in experiment [12] and in [5] was inactive. In addition, the molecule was classed as inactive in experiment [6] and in [8].
In the case of `CCc1ccc(C(=O)NN(C(=O)c2cc(C)cc(C)c2)C(C)(C)C)cc1`, the molecule was called inactive in experiment [1], in experiment [2], in [3], in experiment [4], in experiment [12] and in [5]. Moreover, the result in [6], in experiment [7], in experiment [8] and in [10] was inactive. In addition, the AC50 in experiment [11] was 10.6 µM (active).
Take `O=C1c2ccccc2C(=O)N1SC(Cl)(Cl)Cl`: the outcome in experiment [1], in experiment [2], in experiment [3], in [11], in experiment [5] and in experiment [6] was inactive. Also, the molecule was classed as inactive in experiment [8].
As to `O=C(O)COc1ccc(Cl)cc1Cl`, the result in experiment [4], in experiment [12], in [7], in experiment [8] and in experiment [10] was inactive.
For `COP(=O)(OC)OC=C(Cl)Cl`, the call in [1], in experiment [2], in [3], in experiment [4], in experiment [12] and in experiment [5] was inactive. Moreover, in [6], the call was inactive.
